Mot1-301 SUMO: blocks SUMOylation pathway, rescuing yeast Mot1-301 growth; S. cerevisiae Mot1-301 growth rescue, ATP luminescence, 38.5C; percent above DMSO median, 100 means doubled; growth rescue, % at 18.8 µM; 320,000 compounds, 1% hits; AID 2716;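 active = every valid replicate shows activation above 250% relative to neutral control wells; inactive = the rest, any valid replicate at or below 250%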;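 also: OY570 slx delta 5 strain wells were the positive control but not used for scaling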
Efflux pump mplx: antifungal efflux pump inhibition, Nile Red retention; S. cerevisiae Candida pump triplex; inhibition, % at 10 µM; 330,000 compounds, 0.44% hits;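 active = plate passing quality check with inhibition over a set limit, or well fluorescence over plate mean plus 4 SD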;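 also: Nile Red retained in pooled yeast measured as flow cytometry median fluorescence; 0% = buffer negative control and 100% = Enniatin B positive control; higher means more Nile Red kept so more efflux inhibition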
ALR inh: human ALR oxidase inhibition via reduced H2O2; purified ALR, DTT oxidation, H2O2 HRP-luminol luminescence; inhibition, % (test concentration not listed); 290,000 compounds, 3.8% hits;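 active = mean replicate inhibition above about 79%, with every replicate also reaching it, limit read from the data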
Bfl-1 A1 inh: inhibitors of the anti-apoptotic protein A1, read as caspase activation; MEF A1-2A-BIM cells, Caspase-Glo 3/7 luminescence, 3 h; percent of clofoctol response, vehicle zero; caspase activation, % (concentration not given with the values); 330,000 compounds, 0.066% hits;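 active = over half of replicate activation scores above 10%, or exactly half above 10 with the replicate mean above 10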
VLA-4 inh: inhibition in a human VLA-4 binding assay. inhibition, % (about 7 µM as worked out from the volumes in the protocol). P13612. VLA-4 expressing cells, ligand binding flow cytometry. AID 2557. 330,000 compounds, 0.2% hits; in the data active = inhibition above about 50%
AHR activator: activators of human aryl hydrocarbon receptor; P35869; AHR-responsive luciferase reporter cells, luminescence; activation, % at 5 µM; 320,000 compounds, 2.5% hits; AID 2796; in the data active = activation above about 47%;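 also: 0% = vehicle wells and 100% = reference agonist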
AHR act cf: confirmation of human aryl hydrocarbon receptor activators | shares compounds with AHR activator | human cells, AHR-responsive luciferase reporter, luminescence | activation, % at 9 µM | 2,300 compounds, 87% hits | AID 2845; in the data active = activation above about 49%;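 also: HepG2 hepatoma cells carrying a DRE-driven firefly luciferase reporter; 0% = vehicle wells and 100% = reference agonist wells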
PXR counter: counter-screen for AHR activators: human PXR activators. shares compounds with AHR activator. cell-based PXR reporter, luciferase luminescence. activation, % at 11.6 µM. 2,300 compounds, 88% hits. AID 434939; in the data active = activation above about 11%;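 also: human hepatoma DPX-2 cells expressing full-length human PXR; 0% = DMSO and 100% = reference agonist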
An asterisk follows results filed as active; u = inconclusive; x = not tested or not shown. Compounds with a hit are over-represented: about 7.2% of the library has one in this group of screens.

SMILES	Mot1-301 SUMO	Efflux pump mplx	ALR inh	Bfl-1 A1 inh	VLA-4 inh	AHR activator	AHR act cf	PXR counter
Cc1ccc(S(=O)(=O)N2CCN(C(=O)[C@H](Cc3ccccc3)NC(=O)c3ccco3)CC2)cc1C	-10	0	-3	0	9	-1	x	x
COC(=O)c1cc(NS(=O)(=O)c2ccc(NCc3cccnc3)c([N+](=O)[O-])c2)cc(C(=O)OC)c1	23	0	x	1	8	-1	x	x
CN(C)c1ccc(Nc2ncnc3ccc(Br)cc23)cc1	20	0	x	0	-8	92*	47	10
Cc1ccc(-n2ncc(Cl)c2C(=O)NC2CC2)cc1	143	0	8	-4	26	90*	136*	21*
Cc1[nH]c2ccccc2c1/C=C/c1nc2ccccc2c(=O)[nH]1	61	0	0	-1	-24	166*	91*	55*
CC/C(O)=C1\C(=O)CC(c2ccccc2)CC1=NC(C)C (centres undefined)	16	1	0	-1	-3	123*	3	128*
O=C(NCc1cccnc1)c1cc(Sc2cccc(Cl)c2)nc2ccccc12	554	-3	-6	0	12	20	x	x
COc1ccccc1N(CC(=O)Nc1ccc2c(c1)OCO2)S(=O)(=O)c1ccccc1	489	0	1	0	21	98*	97*	187*
COc1nc(Nc2ccc3c(c2)OCO3)nc(OC)n1	-16	0	4	-4	-22	119*	109*	18*
CC1(C)CC2CC(C)(CN2C(=O)COC(=O)c2cccc([N+](=O)[O-])c2)C1 (centres undefined)	2	0	-4	1	0	1	x	x
CCCCCC(=O)Nc1nc(C)c(-c2csc(Nc3ccccc3OC)n2)s1	-4	0	13	1	-6	85*	96*	50*
Cn1cc(C(=O)N/N=C/C(Br)=C/c2ccccc2)ccc1=O	-43	0	-3	0	7	116*	143*	11*
CCOc1cc2nc(-c3ccc(OC)c(OC)c3)nc(NCCCN3CCOCC3)c2cc1OC	-2	0	36	1	1	101*	120*	17*
COC(=O)c1[nH]c2ccccc2c1Sc1ccccc1	-6	0	-5	0	-15	x	x	x
COc1ccc(-c2coc3cc(OC)cc(OC)c3c2=O)cc1	5	1	2	0	-1	93*	132*	26*
O=C(Cn1c(NCCO)nc2ccccc21)NCCc1ccc(F)cc1	3	0	-24	0	3	12	x	x
COc1ccccc1NC(=S)N1CCN(C(=O)C2CCCO2)CC1 (centres undefined)	12	1	x	0	-2	3	x	x
c1cncc(CNc2cccc(-c3nc4ccccc4[nH]3)c2)c1	-12	-1	-1	-5	16	167*	112*	137*
O=S(=O)(NCCO)c1cccc2cccnc12	13	0	70	0	-18	4	x	x
CN1CCC(N(C)C(=O)c2cccc(S(=O)(=O)N3CCc4ccccc43)c2)CC1	6	0	-3	-1	10	2	x	x
CCN(CC)Cc1c(O)ccc2c(=O)c(-c3ccc(Cl)cc3)coc12	18	0	x	0	11	0	x	x
COC(=O)Nc1nn(-c2ccc(Cl)cc2)c(=O)c(C#N)c1C	10	0	3	0	-5	96*	29	14*
O=C(Nc1cccc(C(=O)Nc2ccc(Br)cc2)c1)c1ccccc1	10	0	0	0	3	89*	33	22*
O=C(COC(=O)c1ccc(Cl)cc1)NC1CCCCCC1	0	0	0	1	-15	0	x	x
Cc1nnc2c(-c3ccccc3)nc3ccccc3n12	-2	0	1	-1	10	89*	109*	13*
SMILES	Mot1-301 SUMO	Efflux pump mplx	ALR inh	Bfl-1 A1 inh	VLA-4 inh	AHR activator	AHR act cf	PXR counter
CCOC(=O)N1CCC(NC(=O)c2cc3c(-c4ccc(Cl)cc4)nn(C)c3s2)CC1	x	0	x	x	2	33	x	x
CC(=O)Nc1c(C)nn(-c2ccc([N+](=O)[O-])cc2)c1C	-30	0	2	0	-19	1	x	x
COc1ccc(/C(O)=C2/C(=O)C(=O)N(c3ncccn3)C2c2ccc(F)cc2)cc1 (centres undefined)	-16	0	9	0	-8	1	x	x
COc1ccc(S(=O)(=O)N2CCCCC2)cc1NC(=O)Cn1cnc2c1c(=O)n(C)c(=O)n2C	-9	0	-3	0	-18	0	x	x
Cc1ccc2cc3c(NC(=O)c4cccnc4)nn(C)c3nc2c1	-5	1	-8	0	-9	114*	93*	14*
Cc1cccc(NC(=O)c2c(F)c(F)c(F)c(F)c2F)c1	-12	0	-14	u	3	8	x	x
CCCCNc1c(-c2ccc(OC)c(SC3CCCCC3)c2)nc2cnccn12	1	0	13	0	-19	94*	58*	169*
Cc1cc(C)cc(NC(=S)Nc2ccccn2)c1	-4	0	97*	0	6	91*	112*	27*
O=C(Nc1ccc2c(c1)OCO2)c1c(Cl)nc2sccn12	-12	0	-3	-1	0	114*	154*	53*
C#Cc1ccc(C(=O)Nc2cc(C(N)=O)ccc2N2CCOCC2)cc1	-9	0	-10	0	-5	80*	72*	12*
Cc1ccc(/C=N/Nc2nc3ccccc3s2)o1	-15	0	u	-7	12	111*	113*	14*
CC(C)(C)N(Cc1ccccc1)C(=O)COC(=O)/C=C/c1ccc2c(c1)OCO2	10	0	-1	0	10	13	x	x
CCN1C(=O)[C@H]2[C@@H](c3ccc(SC4CCCCC4)cc3)N[C@@](CC(C)C)(C(=O)OC)[C@H]2C1=O	5	0	-2	0	2	1	x	x
Cc1ccccc1C(=O)N/N=C1/SCC(=O)N1Cc1ccccc1	4	0	-3	1	4	12	x	x
O=C(N/N=C/c1cc2c(cc1Cl)OCO2)c1ccncc1	-13	0	-1	0	10	87*	63*	9
O=C(CNc1ccccc1)NNC1=NCCC1	10	0	2	0	24	0	x	x
CC(=O)c1cccc(NC(=S)N2CCc3ccccc32)c1	8	0	-22	0	-12	86*	107*	60*
Clc1cc(Br)ccc1OCCCNCc1ccccc1	-14	0	-41	0	18	1	x	x
Cc1[nH]c2ccccc2c1/C=N/NC(=O)Cc1cccs1	-16	0	94*	0	2	100*	72*	38*
Cn1c(=O)[nH]c2nnc(-c3ccc(Cl)c(Cl)c3)nc2c1=O	-1	0	-9	-8	1	112*	42	15*

Bioassay records: PubChem, several laboratories
